Only some compounds are listed: those with a hit (about 19% of all), similar ones and a draw of the others.
TDP1 cell noCPT = qHTS for Inhibitors of human tyrosyl-DNA phosphodiesterase 1 (TDP1): qHTS in cells in absence of CPT. DT40 Tdp1-/- hTDP1 cells, no CPT, ATP luminescence, 48 h. Potency, µM (top dose mostly 46.2 µM), inactives show top-dose activity change, negative = growth inhibition, actives largely listed as inhibitors. hit rate 15% among 420,000. AID 686978, 2013; further: potency means the concentration at half of the fitted maximal effect; nearly all actives have a fitted effect of over 55% in size
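Chicken DT40 Tdp1-/- cells stably complemented with human TDP1 were seeded at 400 cells/well with DMSO in place of 20 nM camptothecin. After compound pinning, cells grew at least 48 hr at 37 °C; viability read by CellTiter-Glo luminescence.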
HT1080-NT tox = qHTS for induction of synthetic lethality in tumor cells producing 2HG: qHTS for the HT-1080-NT fibrosarcoma cell line. HT-1080-NT fibrosarcoma viability, CellTiter-Glo ATP luminescence, 48 h. Potency, µM (top dose mostly 46.1 µM), for the others: at the highest dose activity, negative = less viability, usual class: cytotoxic. hit rate 1.6% among 360,000. AID 686970, 2013;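 further: NT is the 2HG producing partner of a matched IDH1 knockdown line; potency means the concentration at half of the fitted maximal effect; 0% = DMSO-treated cells and -100% = media-only wells without cells; nearly all actives have a fitted effect of over 55% in size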
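Toxicity toward the 2HG-producing NT line was scored as %Activity, normalised to DMSO and no-cell wells, from CellTiter-Glo luminescence after 48 hours' treatment.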
HT1080 IDH1KD tx = qHTS for induction of synthetic lethality in tumor cells producing 2HG: qHTS for the HT-1080-IDH1KD cell line; HT-1080 IDH1 knockdown viability, ATP luminescence, 48 h; Potency, µM (highest dose often 46.1 µM), for the others: at the top dose activity, negative = toxicity, actives largely listed as cytotoxic; hit rate 2% among 360,000;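 further: potency means the concentration at half of the fitted maximal effect; 0% = DMSO wells and -100% = cell-free medium wells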
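IDH1KD HT-1080 cells, 750/well, RPMI + 5% FBS; compound pinned after 2 h settling; 48 h, 37 °C; CellTiter-Glo luminescence; % activity normalised to DMSO and no-cell wells; curves fitted, classed by r2 and efficacy.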
TDP1 cell CPT = qHTS for Inhibitors of human tyrosyl-DNA phosphodiesterase 1 (TDP1): qHTS in cells in presence of CPT; chicken DT40 Tdp1-/-;hTDP1 cells + 20 nM CPT, ATP luminescence, 48 h; Potency, µM (titrated, usually from 46.2 µM), for inactives: at the highest dose activity change, negative = growth inhibition, most hits filed as inhibitors; hit rate 12% among 420,000; AID 686979, 2013; further: potency means the concentration at half of the fitted maximal effect; nearly all actives have a fitted effect of over 55% in size
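Chicken DT40 Tdp1-/- cells stably complemented with human TDP1 were seeded at 400 cells/well in medium containing 20 nM camptothecin, exposed to pin-transferred compounds, and grown at 37 °C for at least 48 hr. Viability was read as ATP luminescence.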
IL1B secr inh = qHTS for Inhibitors of Inflammasome Signaling: IL-1-beta AlphaLISA Primary Screen; THP-1 LPS/ATP IL-1B secretion, AlphaLISA, 16 h; stronger effect = lower value; activity change, % at 57.5 µM; hit rate 4.7% among 360,000; AID 743279, 2014; in the data active means activity change below about -50%; inconclusive means mostly about -30% to -49%
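THP-1 cells pretreated 1 hr with compounds (up to 57.5 uM final), then stimulated with LPS (250 ng/mL final) plus ATP (1.25 mM final); secreted IL-1B measured by AlphaLISA after 16 hr, decreased signal indicating inhibition.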
* hit, by the source's call; ? = inconclusive; nt = no result shown; [ ] = remark or other dose. Unless noted, the call rests on the fitted dose curve; in most records, active means well fitted curve in the direction sought with a large enough effect; inconclusive means small, poorly fitted or top-dose-only effect, or another doubt; inactive means no such curve, though single readings can be large; an effect the other way counts as inactive or inconclusive. Unless noted, on the % scale 0 is the no-effect control and ±100 the full control effect.

SMILES	TDP1 cell noCPT	HT1080-NT tox	HT1080 IDH1KD tx	TDP1 cell CPT	IL1B secr inh
O=C(Nc1cc(S(=O)(=O)N2CCOCC2)ccc1N1CCOCC1)c1ccc(Cl)nc1	-21%	0%	-3%	?	66
COc1cccc(CNC(=O)c2ccc(-c3nc(CSc4ccccc4)c(C)o3)cc2)c1	?	nt	nt	-20%	nt
COc1ccccc1NC(=S)NCc1ccc2c(c1)cc(C)n2C	23µM*	2%	-24%	16µM*	-8
CCOC(=O)c1ccccc1NS(=O)(=O)c1ccc(N2CCCCS2(=O)=O)cc1	16µM*	nt	nt	23µM*	nt
O=c1c2ccccc2nc(/C=C/c2ccc([N+](=O)[O-])cc2)n1CCCO	21µM*	1%	-11%	?	nt
Cc1cc(C(=O)COc2ccc(C#N)cc2)c(C)n1-c1ccc2c(c1)OCO2	9.2µM*	-1%	-13%	9.2µM*	-9
CC(=O)Oc1ccc(/C=c2\sc3ncnn3c2=O)cc1	?	2%	1%	21µM*	0
CCc1noc(C)c1C(=O)NNC(=O)COc1cc(C)ccc1C	5%	-2%	7%	-9%	1
O=C1C=CC(=O)C(CNc2ccc(C(=O)OCc3ccccc3)cc2)=C1	4.1µM*	16µM*	10µM*	5.8µM*	-100*
COc1ccc(NC(=O)CC2SC(=O)NC2=O)cc1 (stereo not drawn)	5.8µM*	13%	10%	2.3µM*	-5
COC(=O)[C@@]12C[C@@H](CC(=O)N3CCOCC3)C(=O)N(Cc3ccccc3)C1=CCC(C)(C)C2	?	4%	6%	-7%	23
COC(=O)c1ccc2nc(-c3ccco3)c(Cc3ccc(OC)cc3C)n2c1	?	?	16µM*	?	-18
COc1ccccc1-c1nnc(SCC(=O)Nc2ccc(S(N)(=O)=O)cc2)n1N	-6%	6%	8%	-2%	31
CCN(c1cccc(C)c1)S(=O)(=O)c1ccc2c(c1)CCCN2C(C)=O	?	-18%	-16%	-28%	-19
Cc1c(C(=O)Nc2nc3ccccc3[nH]2)oc2ccccc12	23µM*	-4%	-17%	21µM*	17
COc1cc(OC)c(OC)cc1/C=N/Nc1nc2ccccc2[nH]1	-22%	3%	3%	3%	0
O=S(=O)(c1cccc(-c2nnco2)c1)N1CCCC1	3%	11%	13%	-4%	13
CC(C)(C)S(=O)N1Cc2cc(C(=O)N3CCc4ccccc4C3)nc(-c3cccc(-c4cccnc4)c3)c2[C@@H]1CCO (stereo partly drawn)	21µM*	1%	2%	?	-20
COc1ccccc1N1CCN(C(=O)c2cc(C(C)(C)C)oc2C)CC1	21µM*	-2%	-15%	?	-60*
Cn1cc(C(c2ccccc2OCC(=O)O)c2cn(C)c3ccccc23)c2ccccc21	16µM*	-13%	1%	12µM*	-10
COC(=O)C1=C(C(=O)OC)[C@]2([C@H]3CCCCN[C@@H](Cc4ccccc4)C(=O)N3Cc3ccccc3)C=C[C@H]1O2	6.5µM*	-10%	-20%	5.8µM*	-4
O=S(=O)(NCCNC/C=C/c1ccc(Br)cc1)c1cccc2cnccc12	24µM*	nt	nt	19µM*	nt
CCC(=O)N1CCc2cc(Br)cc(S(=O)(=O)CCC(=O)Nc3ccccc3C)c21	-21%	nt	nt	-15%	nt
CC(C)N(C(C)C)S(=O)(=O)c1ccc(NC(=O)c2cnccn2)cc1	7%	1%	0%	-6%	-3
COc1ccc(Nc2cnn(-c3nc4ccccc4s3)c(=O)c2Cl)cc1	4.1µM*	?	?	2.1µM*	-81*
SMILES	TDP1 cell noCPT	HT1080-NT tox	HT1080 IDH1KD tx	TDP1 cell CPT	IL1B secr inh
Cc1ccc(N(C)S(=O)(=O)c2cccc(C(=O)N(C)Cc3cnn(-c4ccccc4)c3)c2)cc1	?	-3%	?	?	-81*
COc1ccc(/C=C/C(=O)C2CC2)cc1Cn1nc(C)c([N+](=O)[O-])c1C	?	?	?	?	-110*
CCOC(=O)c1c(C)oc2c1c(C(c1ccncc1)N1CCOCC1)c(O)c1ccccc12 (stereo not drawn)	?	?	?	21µM*	-25
COc1ccc(N(CCCN2C(=O)c3cccc4cccc(c34)C2=O)C(=O)c2cccc(OC)c2)cc1	10µM*	-1%	-16%	13µM*	-11
CC(C)NC(=O)C1(C)CN(S(C)(=O)=O)CC(=O)N1C1CCN(Cc2ccccc2)CC1 (stereo not drawn)	5%	-4%	-5%	-3%	31
COC(=O)c1ccc2nc(-c3ccc(C)cc3)c(Cc3ccc(C)cc3)n2c1	16µM*	11%	11%	?	37
CN(C(=O)CO/N=C/c1ccc(Cl)cc1)c1ccccc1	-25%	5%	-6%	-18%	-51*
COc1ccc(-c2nc3c(Cl)cc(C(F)(F)F)cn3c2Cc2ccsc2)cc1OC	?	9%	2%	?	0
CCOCc1c(C(=O)Nc2ccc3nc(N4CCOCC4)sc3c2)oc2ccccc12	?	-2%	-10%	21µM*	-16
COc1ccc(N(C(=O)c2ccc(Cl)cc2)S(=O)(=O)c2ccc(C)cc2)cc1	23µM*	nt	nt	?	nt
COc1ccccc1/C=N/NC(=O)c1cccc(NC(=O)c2ccccc2Cl)c1	-1%	-2%	11%	10%	-9
Nc1c(S(=O)(=O)c2cccs2)c2nc3ccccc3nc2n1Cc1cccs1	?	-7%	-25%	?	0
O=C(c1sc2cc(F)ccc2c1Cl)N1CCN(c2ccccc2)CC1	?	-7%	-3%	-7%	-60*
Clc1ccc2c(N/N=C/c3ccc(Br)cc3)ccnc2c1	?	?	?	?	-98*
O=C(CC1(O)C(=O)Nc2ccccc21)c1ccc2c(c1)OCO2 (stereo not drawn)	-16%	-6%	-5%	-12%	0
Cc1ccc(NCCC(=O)c2cccs2)cc1C	5.8µM*	-5%	0%	4.6µM*	-22
CCCCC(=O)Nc1ccccc1Oc1ccccc1	?	10%	4%	-29%	27
CCc1nn2c(=O)cc(COC(=O)C3CCCCC3)nc2s1	-6%	nt	nt	-4%	nt
CC(Sc1nnc(-c2ccccc2F)n1C1CC1)C(=O)NC(N)=O (stereo not drawn)	-12%	20%	21%	-12%	-10
COc1cccc(/C=C/C(=O)N2CCN(S(=O)(=O)c3ccccc3)CC2)c1	21µM*	-5%	-15%	?	-24

Compound activity from PubChem BioAssay.
